Bioassay records from PubChem.
An excerpt weighted towards active compounds, which were near 14% of everything screened.
LmPK inhibitor: blocks Leishmania mexicana pyruvate kinase activity; Q27686; purified LmPK, Kinase-Glo ATP luminescence, 1 h; Potency, µM (highest dose often 57.5 µM), for the others: at the top dose activity change, negative = inhibition, hits mostly inhibitors; AID 1721; 290,000 compounds, 0.37% hits; also: potency is read from the fitted curve at half-maximal effect; % is scaled to controls: 0 for no effect and ±100 for the full control effect
Target sequence (Q27686 whole entry, looked up): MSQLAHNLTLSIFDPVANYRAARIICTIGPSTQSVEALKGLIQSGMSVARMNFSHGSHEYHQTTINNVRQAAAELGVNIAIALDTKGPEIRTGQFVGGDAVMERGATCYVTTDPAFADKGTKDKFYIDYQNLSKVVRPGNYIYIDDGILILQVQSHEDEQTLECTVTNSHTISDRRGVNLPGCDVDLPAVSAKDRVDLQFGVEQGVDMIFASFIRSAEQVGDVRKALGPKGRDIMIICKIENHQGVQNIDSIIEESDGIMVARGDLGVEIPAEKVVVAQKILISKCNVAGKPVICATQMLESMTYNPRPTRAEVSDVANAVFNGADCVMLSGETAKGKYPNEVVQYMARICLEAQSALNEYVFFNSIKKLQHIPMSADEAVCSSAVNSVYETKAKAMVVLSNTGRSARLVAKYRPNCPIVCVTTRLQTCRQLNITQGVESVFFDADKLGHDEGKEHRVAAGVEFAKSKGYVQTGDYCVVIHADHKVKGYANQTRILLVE
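Kinase-Glo luminescence read after 1 h RT reaction of 0.1 nM LmPK with 0.5 mM PEP and 0.1 mM ADP. Activity scaled between uninhibited and enzyme-free controls.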
Giardia FBPA inh: blocks Giardia fructose-bisphosphate aldolase activity. A8B2U2. purified Giardia FBPA. Potency, µM (series often up to 59.6 µM), for the others: at the top dose activity, negative = inhibition, hits mostly inhibitors. 290,000 compounds, 0.71% hits; also: potency is read from the fitted curve at half-maximal effect; % is scaled to controls: 0 for no effect and ±100 for the full control effect; nearly all actives have a fitted effect of over 55% in size
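Giardia FBPA (40 nM reagent) was preincubated 10 min at RT with compound (up to 57.5 uM final), then substrate plus GAPDH/TPI/NAD/arsenate coupling system with diaphorase/resazurin was added; resorufin fluorescence (525/598 nm) was read after 20 min.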
NS1 function inh: influenza NS1 inhibition | Potency, µM (top dose mostly 46.1 µM), for inactives: top-dose activity, positive = more growth | 270,000 compounds, 0.4% hits | AID 2326; calls by dose curve; also: potency is read from the fitted curve at half-maximal effect; actives are rising curves; nearly all actives have a fitted effect of over 50% in size
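OD600 was taken as the measure of yeast growth restored by compound in an NS1-expressing S. cerevisiae strain. Cells had been washed out of glucose medium and diluted 1:100 into galactose -URA medium, pH 6.0.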
Cycloheximide cs: counter-screen hit for Shiga toxin inhibitors, cycloheximide. cell reporter, cycloheximide protein synthesis inhibition counterscreen. max response, %. 300,000 compounds, 12% hits; in the data active = max response mostly above about 13%, no sharp cut-off; inactive = mostly below about 14%; also: read at 38.3 µM for the half of the compounds with a filed dose; 0% is about no effect
Shiga inhibitor: inhibitors of Shiga toxin in Vero cells. Vero cells, Shiga toxin protein synthesis inhibition reporter. inhibition, % at 38.7 µM. 290,000 compounds, 9.2% hits; in the data active = inhibition mostly above about 28%, no sharp cut-off; inactive = mostly below about 43%; also: 0% is about no effect
Starred values were filed as active, the others as inactive; ? = inconclusive; / = no result given; [ ] = remark or other dose. Unless noted, calls follow the shape of the dose curve; as a rule, active = well fitted curve in the direction sought with a large enough effect; inconclusive = small, poorly fitted or top-dose-only effect, or another doubt; inactive = no such curve, though single readings can be large; an effect the other way counts as inactive or inconclusive.

SMILES | LmPK inhibitor | Giardia FBPA inh | NS1 function inh | Cycloheximide cs | Shiga inhibitor
COc1ccc(-c2noc(CCC(=O)NCC3CCCO3)n2)cc1OC (configuration not stated) | -0.9% | 8.0% | -5.2% | 10.7 | 17.1
O=C(NCCc1cccs1)c1cccs1 | 7.5% | -0.5% | / | 49.7* | 91.3*
Cc1cccc(-c2cc3nc(C)cc(N4CC(C)CC(C)C4)n3n2)c1 (configuration not stated) | -0.4% | -5.9% | 18.4% | 5.5 | 5.7
O=C(NCc1cccnc1)C1CCCN(S(=O)(=O)c2ccc(Cl)cc2)C1 (configuration not stated) | 2.4% | 9.9% | -10.8% | 36.4* | 11.4
Cc1c(C(=O)Nc2cccnc2Cl)oc2ccccc12 | 1.7% | -5.5% | 1.5% | 25.7* | 81.3*
COc1ccc(-n2nc(C)c3sc(C)nc3c2=O)cc1 | 4.4% | -1.1% | 1.9% | 9.6* | 46.2
Cc1ccc(NC(=O)CSc2ncccn2)cc1F | 12.5% | 0.1% | / | 46.4* | 63.6*
O=C(CCc1nc2ccccc2s1)OCc1ccccc1F | -3.1% | 5.4% | -10.6% | -0.4 | 17.5
Cc1nc2cc(-c3cccc(Cl)c3)nn2c(N2CCN(C(=O)c3ccco3)CC2)c1C | -0.2% | 0.8% | -35.5% | 27.8* | 101.9*
CC[C@H](C)[C@H](NC(=O)[C@H](C)NC(=O)CNC(=O)[C@H](CCCCN)NC(=O)[C@H](CC(N)=O)NC(=O)[C@H](CO)NC(=O)CN)C(=O)N[C@H](C(=O)NCC(=O)N[C@@H](CC(C)C)C(=O)N[C@@H](CCSC)C(=O)O)[C@@H](C)CC | / | 5.1% | / | -7.7 | 1.4
COCCCNC(=O)C1CCC(CNS(=O)(=O)c2ccc(C)cc2)CC1 (configuration not stated) | -9.6% | 1.7% | / | 5.3 | 16.1
Cn1c(=O)n(C)c2cc(NC(=O)c3cc4ccccc4o3)ccc21 | -5.7% | -17.0% | -44.4% | 32.8* | 88.9*
COc1ccc(OC)c2c1sc(=NC(=O)c1ccco1)n2C | 14.7% | -0.4% | -12.1% | -2.3 | -8.5
Brc1c(CSc2nc3ccccc3s2)nc2ncccn12 | -2.8% | -13.7% | -4.1% | 23.5* | 42.8
O=C(N/N=C/c1c[nH]c2ccccc12)c1ccc(Cl)cc1 | -8.3% | 3.1% | -7.4% | 34.1* | 71.5*
Nc1ccc(C(=O)N/N=C2\CCCc3c2[nH]c2ccccc32)cc1 | 0.0% | 1.3% | 10.9% | 24.9* | 25.5
Cc1[nH]c2ccccc2c1CCNC(=O)c1ccc2nccnc2c1 | 8.1% | -3.1% | 7.5% | 14.7* | /
Cc1ccc(S(=O)(=O)NNC(=O)c2csnn2)cc1 | -2.3% | -3.3% | 6.6% | -6.5 | -3.0
CC(=O)OCCN1C(=O)c2c(C)nc3ccc(S(=O)(=O)N4CCOCC4)cc3c2C1=O | / | -10.2% | / | -2.2 | -2.4
CC(=O)Nc1ccc(S(=O)(=O)c2ccc(N)cc2)cc1N | -1.4% | 5.8% | 8.7% | -3.2 | -16.3
Cn1cccc1C(=O)N1CCC2(CC1)CN(C(=O)Nc1ccccc1)C2 | / | 1.3% | / | / | /
COC(=O)NC(c1ccc(Cl)cc1)C(C(C)=O)C(=O)OC (configuration not stated) | / | 0.2%[12.9 µM] | / | / | /
O=C(N/N=C/c1ccccc1[N+](=O)[O-])c1cnccn1 | -3.4% | -18.0% | -0.3% | 31.0* | 91.4*
COc1cccc(CN2CCNC(=O)C2CC(=O)NCCN2CCCCC2=O)c1 (configuration not stated) | 1.1% | / | 14.5% | 0.9 | -5.6
CC(C)(C)NC(=O)CCc1nnc(Cc2c[nH]c3ccccc23)o1 | 4.0% | 10.5% | 1.7% | 12.1* | 20.5
SMILES | LmPK inhibitor | Giardia FBPA inh | NS1 function inh | Cycloheximide cs | Shiga inhibitor
COc1ccccc1C(=O)Nc1ccc2[nH]ncc2c1 | -0.8% | 8.7% | -10.7% | 16.0* | 24.2
Cc1cc(C)nc(N/N=C/c2cccc([N+](=O)[O-])c2)n1 | 2.3% | ? | 1.7% | 12.4 | 28.6
Cc1cc(N2CCOCC2)nc2ccc(NC(=O)CCC(=O)N3CCCC(C)C3)cc12 (configuration not stated) | -2.0% | -6.5%[12.9 µM] | 0.3% | 54.3* | 92.0
O=S(=O)(NC1CC1)c1ccc(S(=O)(=O)N(Cc2ccccn2)C2CC2)cc1 | -0.2% | 3.9% | ? | 8.0 | 2.1
O=C(N/N=C/c1c(O)n(Cc2ccc(F)cc2)c(=O)[nH]c1=O)c1ccccc1O | -0.7% | ? | ? | 8.6 | 50.2
Cc1ccc(NC(=O)N2CCC(NC(=O)C(C)(C)C)CC2)cc1 | 0.9% | 5.0% | 18.3% | 16.7* | 10.5
COc1ncccc1-c1nnn(-c2ccccc2)n1 | ? | 3.1% | -7.3% | 42.6* | 54.6*
COc1ccc(NC(=O)CSc2nccn2C)c([N+](=O)[O-])c1 | -1.7% | -1.3% | / | 23.2* | 60.4*
CCCn1c(C(C)NC(=O)c2ccccc2)n[nH]c1=S (configuration not stated) | -1.6% | 19.4% | 2.1% | 5.7 | -10.7
COc1ccc(C(=O)N2CCN(c3ccccc3OC)CC2)cc1 | 8.9% | 1.8% | / | 20.9 | 84.4
CC(CC(=O)NCCc1ccc(F)cc1)c1ccccc1 (configuration not stated) | -1.5% | 6.3% | -7.1% | 25.4* | 56.7
COc1ccc2nc(Nc3ccc4c(c3)OCO4)sc2c1 | -10.3% | -3.4% | ? | 38.5* | 44.8*
C(=N\Nc1nc2ccccc2s1)/c1ccco1 | -20.6% | -5.1% | 4.3% | 44.1* | 45.0*
O=C(N/N=C/c1cccnc1)c1cccc(F)c1 | -8.2% | -7.8% | 8.2% | 19.9* | 23.0*
O=C(CSc1nc2ccccc2o1)Nc1ccccc1 | 1.1% | 0.7% | -55.8% | 8.5* | 30.0
Cc1ccnc(SCc2nc3ccccc3s2)n1 | -8.5% | -0.3% | -47.8% | 32.4* | 62.0*
CCOC(=O)Cc1csc(NC(=O)c2ccc(Br)s2)n1 | -10.5% | 4.9% | -73.6% | 32.0* | 61.5*
COC(=O)C(C)NC(=S)N1CCN(c2c(F)cc3c(=O)c(C(=O)O)cn(C4CC4)c3c2OC)CC1C (configuration not stated) | 8.7% | -28.6% | 6.7% | 1.0 | -16.2
Cc1csc(=NC(=O)c2ccccc2)n1Cc1ccco1 | 8.0% | 9.8% | -14.0% | 11.0 | 27.5
CC(CCc1nc2ccccc2s1)(c1ccc(O)cc1)c1ccc(O)cc1 | / | / | -30.5% | / | /
COc1ccc(C(=O)NC(=S)Nc2cccc(S(=O)(=O)N3CCOCC3)c2)cc1 | -1.1% | -6.5% | 13.0% | -3.1 | 1.3
CCCC/C(C)=N/NC(=O)Nc1ccccc1 | 2.0% | -4.5% | 9.6% | 18.0* | 40.6*
CC(C)=CC(=O)N1CC[C@@H](N2CCN(c3ccccc3F)CC2)[C@H](O)C1 | -4.5% | 0.9% | 18.0% | -3.4 | -16.4
CCC1CN(C(=O)Nc2ccc(C)cc2)c2cc(C)ccc2O1 (configuration not stated) | 1.9% | 2.6% | -39.9% | 12.0* | 21.2
CCc1ccc(CNC(=O)CCC(=O)n2ncc3cc(C)ccc32)cc1 | -2.7% | 2.5% | -3.7% | 0.4 | 9.2
CCCc1ccc2oc(C(=O)NCCN3CCCC(O)C3)c(C)c2c1 (configuration not stated) | -0.7% | -4.8% | 19.8% | 33.8* | 77.2*
CC(=O)Oc1ccc(-c2ccc(C(=O)Nc3cccc(S(=O)(=O)N4CCOCC4)c3)cc2)cc1 | 1.9% | -3.1% | -19.7% | 9.4* | 30.2
